High-throughput results as filed in PubChem.
NPC1 prom act: activators of NPC1 promoter | AID 485313 | Huh7 NPC1 promoter luciferase reporter, 24 h | 2.4% of 320,000 active | Potency, µM (highest dose often 9.22 µM), without a hit: at the top dose activation, usual class: activators; note: % of control where 0% means no effect; nearly all actives have a fitted effect of over 60% in size
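Stable NPC1-promoter luciferase Huh7 line; cpd (DMSO) 24 h, 37 °C, 5% CO2; Amplite luciferase reagent 10 min RT; luminescence readout. qHTS format.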
FLuc modulator: inhibits or activates purified firefly luciferase, miR-21 counter-screen | P08659 | AID 588342 | Potency, µM (series often up to 57.5 µM), for the others: at the highest dose activity change, negative = inhibition, usual class: inhibitors | 6.9% of 360,000 active | purified FLuc, Km substrates, luminescence inhibition;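 note: plate controls were vehicle for no effect and reference inhibitor for full effect; nearly all actives have a fitted effect of over 55% in size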
Target sequence (P08659 whole entry, looked up): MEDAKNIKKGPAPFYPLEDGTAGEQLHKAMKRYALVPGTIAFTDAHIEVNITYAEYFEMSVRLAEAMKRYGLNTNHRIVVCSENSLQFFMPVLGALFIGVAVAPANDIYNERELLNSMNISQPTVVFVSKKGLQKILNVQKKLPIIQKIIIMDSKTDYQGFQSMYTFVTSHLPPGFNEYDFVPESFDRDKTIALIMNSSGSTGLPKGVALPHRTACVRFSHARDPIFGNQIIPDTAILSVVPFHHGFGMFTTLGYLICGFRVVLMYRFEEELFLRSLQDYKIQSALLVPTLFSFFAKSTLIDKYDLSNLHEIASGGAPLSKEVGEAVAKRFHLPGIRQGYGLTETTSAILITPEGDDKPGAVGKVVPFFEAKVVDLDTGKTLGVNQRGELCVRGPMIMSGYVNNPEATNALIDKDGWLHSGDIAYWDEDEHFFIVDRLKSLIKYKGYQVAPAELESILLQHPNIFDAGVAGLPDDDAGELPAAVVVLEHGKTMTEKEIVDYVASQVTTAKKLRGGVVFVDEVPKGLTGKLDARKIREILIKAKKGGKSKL
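Biochemical qHTS of compounds, final roughly 60 µM downward over six points, against 10 nM purified firefly luciferase using Km concentrations of substrates (10 uM D-luciferin, 10 uM ATP) in Tris acetate pH 7.5 buffer; luminescence output.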
KinaseGlo FLuc: Kinase-Glo luciferase inhibition (counter-screen) | Q27757 | Kinase-Glo luciferase, ATP luminescence, 8 min | Potency, µM (series often up to 38.3 µM), for inactives: at the top dose activity change, negative = inhibition, most hits filed as inhibitors | 0.28% of 200,000 active | AID 1379; note: % is set by controls: 0 for no effect and ±100 for the full control effect; nearly all actives have a fitted effect of over 60% in size
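Compounds were added to a substrate mix at pH 7.2 (50 mM imidazole, 10 uM ATP, within the enzyme's linear range), followed by Kinase-Glo detection reagent; luminescence was measured after 8 minutes at ambient temperature.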
SMN2 splice enh: SMN2 splice variant enhancement; HEK293 SMN2-luciferase splicing reporter, luminescence, 30-36 h; Potency, µM (series often up to 46.1 µM), for the others: top-dose activity change, positive = activation, hits mostly activators; 2.8% of 210,000 active; AID 1458; note: % of control where 0% means no effect; nearly all actives have a fitted effect of over 55% in size
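qHTS luciferase splicing reporter: luminescence rises when SMN2 exon 7 is included in transfected HEK293 cells. Compound exposure lasted 30-36 h at 37C, with 4.5 mM final sodium butyrate as control, followed by a ONE-Glo read.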
ELG1 genotox: genotoxicity induction in ELG1-luciferase HEK293T cells | HEK293T ELG1-luciferase reporter, luminescence, 16 h | Potency, µM (top dose mostly 46 µM), without a hit: at the highest dose activity change, positive = activation, hits mostly activators | 1.3% of 330,000 active; note: % of control where 0% means no effect; nearly all actives have a fitted effect of over 60% in size
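16 hr compound incubation (37 °C, 5% CO2) of HEK293T cells carrying luciferase-tagged ELG1; luciferase then measured by ONE-Glo luminescence after 30 min at RT.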
Rab9 prom act: activators of Rab9 promoter. Potency, µM (top dose mostly 9.22 µM), for inactives: at the highest dose activation, negative = inhibition, actives largely listed as activators. 2.8% of 320,000 active. Huh7 Rab9 promoter-luciferase reporter, luminescence, 24 h; note: % of control where 0% means no effect; nearly all actives have a fitted effect of over 60% in size
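Huh7 cells stably carrying Rab9 promoter–luciferase reporter, plated 1500 cells/well, compound added after 2 h and incubated 24 h at 37 °C; luciferase luminescence then read after 10 min with detection reagent.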
* = called active by the depositor; ? = inconclusive; . = not tested or not shown; [ ] = another dose, or the depositor's remark. This is a sample that favours compounds with a hit; in the whole collection about 7.5% have one here. Calls come from the whole dose curve; as a rule, active = well fitted curve in the direction sought with a large enough effect; inconclusive = small, poorly fitted or top-dose-only effect, or another doubt; inactive = no such curve, though single readings can be large; an effect the other way counts as inactive or inconclusive. Potency is the fitted concentration of half-maximal effect.

SMILES | NPC1 prom act | FLuc modulator | KinaseGlo FLuc | SMN2 splice enh | ELG1 genotox | Rab9 prom act
COc1cc(OC)c(C(=O)Nc2cccc3ccccc23)cc1OC | 9.8% | 19µM* | . | . | -0.4% | 1.5%
CCC(C(=O)Nc1ccc(C(C)=O)cc1)n1cnc2nc3c(cc2c1=O)CCCC3 (stereo unspecified) | . | 4.2% | . | . | . | .
Cc1ccc(CN(C)C(=O)c2cc(COc3cccc(C(F)(F)F)c3)on2)o1 | 0.1% | ? | . | . | -3.5% | 6.5%
O=C(CN1C(=O)COc2ccc(S(=O)(=O)N3CCCC3)cc21)NCc1ccccn1 | 1.5% | 0.2% | . | . | 1.1% | -0.6%
Cc1cc(C(=O)N/N=C/c2c(C)[nH]c3ccccc23)n[nH]1 | 2.1% | ? | . | . | -2.1% | -3.6%
O=C(COc1ccc2ccc(=O)oc2c1)Nc1cccc(S(=O)(=O)N2CCCCC2)c1 | -4.2% | . | . | . | 1.1% | 1.1%
O=C(Nc1nnc(S(=O)(=O)N2CCCC2)s1)c1cccc([N+](=O)[O-])c1 | 25.5% | 15.1µM* | . | . | 7.4% | 21.6%
Cc1c(-c2ccccc2)c(=O)oc2cc(O)ccc12 | -1.3% | ? | . | . | 2.2% | -3.4%
O=C1NC(c2cccs2)Nc2sc3c(c21)CCCC3 (stereo unspecified) | 2.82µM* | 6.75µM* | -7.8% | ? | 8.4% | 3.55µM*
CSc1ncccc1C(=O)OCc1ccccc1F | ? | 15.1µM* | -10.4% | 27.7% | 16.5% | 27.8%
Cc1cccn2cc(CSc3ccccc3N)nc12 | 2.24µM* | 6.01µM* | -4.6% | ? | 6.51µM* | 2.51µM*
O=C(/C=C/c1ccccc1)Nc1cccc(C(=O)O)c1 | ? | 0.0675µM* | -19.3% | . | -14.7% | ?
Nc1ccc(C(=O)N/N=C/c2sc(N3CCOCC3)nc2-c2ccccc2)cc1 | -0.3% | ? | -4.7% | ? | 5.4% | -1.0%
N#CCc1ccc(NC(=O)Nc2cccc(Cl)c2)cc1 | ? | 16.9µM* | -2.6% | -13.9% | 4.6% | 29.0%
Cc1ccc(OCC(=O)Nc2cccc(-c3nnc(-c4ccccc4)o3)c2)cc1 | ? | ? | 1.3% | 25.1µM* | 2.3% | ?
Nc1cccc2c1C(=O)N(CC(=O)NC13CC4CC(CC(C4)C1)C3)C2=O | -0.5% | -1.7% | 7.3% | -3.0% | 0.5% | -2.7%
O=C(Nc1ccc(Cl)cc1)Nc1ccccc1Sc1ncc([N+](=O)[O-])s1 | ? | 12µM* | . | . | ? | ?
CC(=O)Oc1ccc(C(=O)NC(C)CCc2ccccc2)cc1 (stereo unspecified) | -3.9% | -2.2% | . | . | 3.7% | -2.1%
COc1cc(OC)c(NC(=O)CCc2c(C)nc3c4c(C)cc(C)nc4nn3c2C)cc1Cl | . | -6.1% | . | 13.9% | . | .
COc1ccc(-c2csc(NC(=O)c3ccoc3C)n2)cc1 | ? | 12µM* | 0.8% | 13.8% | ? | ?
COc1ccc(C(=O)Nc2ccc(CN3CCS(=O)(=O)CC3)cc2)cc1 | -4.3% | ? | . | . | -2.4% | -3.9%
C=Cc1ccc(CN2C(=O)N(c3ccc(CC)cc3)S(=O)(=O)c3ccccc32)cc1 | . | -6.1% | . | . | . | .
CS(=O)(=O)c1cccc(C(=O)OCC(=O)c2ccc3c(c2)OCCO3)c1 | -0.3% | 1.69µM* | . | . | 4.3% | 10.4%
COc1cc(OC)cc(C(=O)Nc2ccc(C(=O)Nc3ccccc3OC)cc2)c1 | . | . | . | . | -10.6% | .
CC1(c2ccc(OC(F)F)cc2)NC(=O)N(CC(=O)N2CCN(C(=O)c3ccco3)CC2)C1=O (stereo unspecified) | -1.8% | 2.2% | . | . | 0.9% | -1.2%
COc1ccc(CCNC(=O)C/C(C)=N/NC(=O)c2cnccn2)cc1 | -3.0% | 0.5% | . | . | 4.0% | -0.3%
